# Source: PubChem BioAssay (NCATS)
# A number with no mark means an inactive call. Records with an inconclusive call do not appear. Entries that show only a call come without a potency. Calls of active or inactive are those of the source. Unless noted, calls follow the shape of the dose curve; as a rule, active = well fitted curve in the direction sought with a large enough effect; inconclusive = small, poorly fitted or top-dose-only effect, or another doubt; inactive = no such curve, though single readings can be large; an effect the other way counts as inactive or inconclusive.
# How the values were obtained:
# [1] = target: Lysosomal acid glucosylceramidase (Homo sapiens) (UniProt P04062); test: Glucocerebrosidase-p2 (AID 348; in the data active = potency below about 10 µM; also: potency is read from the fitted curve at half-maximal effect); conditions: purified GBA, blue fluorogenic substrate, 40 min
# Method in brief: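 Normal human glucocerebrosidase (0.2 nM) with blue fluorogenic substrate (80 uM final) in citrate/phosphate pH 5.9 with 10mM sodium taurocholate, 0.01% tween-20; 40 min RT, NaOH/glycine stop; fluorescence Ex 365/Em 440; AC50 from a titration from 0.6 nM upwards.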
# [2] = AP1 Signaling Pathway (AID 357; active = well fitted curve in either direction with a large enough effect, not every such curve was filed as active;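 also: ME-180 reporter cells stimulated with EGF at its EC50 level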); conditions: ME-180 AP-1-bla reporter, EGF-induced, beta-lactamase ratio, 5 h; at 7.69 µM (top of the series)
# Method in brief: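 First, ME-180 AP-1-bla cells were cultured overnight at 37 °C in low-serum Opti-MEM. Next, titrated compounds with EC50 EGF were incubated 5 hours. Finally, CCF4 was added for 2.5 hours and the 460/530 nm ratio recorded.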
# [3] = Stat Signaling Pathway (AID 446; active = well fitted curve in either direction with a large enough effect, not every such curve was filed as active;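 also: ME-180 cervical cancer cells given 40 pM IL-6 alongside compound; SIE-controlled beta-lactamase reporter measured as 460/530 nm FRET emission ratio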); conditions: ME-180 (cervical carcinoma) SIE beta-lactamase reporter, IL-6 stimulated, 5 h; at 7.69 µM (top of the series)
# Method in brief: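 Emission at 460 and 530 nm (excitation 405 nm) reports SIE-controlled beta-lactamase in ME-180 cells. Cells received compound with 40 pM IL-6 for 5 hrs at 37 C; data scaled between 300 pM IL-6 and 125 nM JAK-inhibitor controls.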
# [4] = target: Mitogen-activated protein kinase 10 (Mus musculus) (UniProt Q61831); test: JNK3 AlphaScreen Assay (AID 530; active = well fitted curve in either direction with a large enough effect, not every such curve was filed as active;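 also: kinase came from lysate of stimulated human HepG2 cells; signal reports phosphorylation of biotinylated GST-cJun 1-79 at Ser73 with 10 µM ATP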); conditions: JNK3 lysate, c-Jun phosphorylation; series mostly up to 57.1 µM
# Method in brief: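 qHTS titrations with 15 min compound pre-incubation before adding ATP (10 uM final). Read-out: AlphaScreen of Ser73-phosphorylated biotin-GST-cJun using HepG2 lysate JNK3 activated by IL-1β and TNFα.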
# [5] = target: 3',5'-cyclic-AMP phosphodiesterase 4B (Homo sapiens) (UniProt Q07343); test: qHTS Assay for Inhibitors of PDE-IV (AID 607; active = well fitted activation curve with a large enough effect in the main read-out, with a control signal flat, not every such curve was filed as active); conditions: HEK293 ACTOne CNG channel cells, membrane potential fluorescence; series mostly up to 22.9 µM
# Method in brief: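 The readout is membrane depolarisation from a cAMP-sensing CNG channel, detected with a potential dye at ex 535/em 590. Cells were HEK293-derived (endogenous PDE-IV) at 1000 cells/well, titrated up to 22.9 uM final.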
# [6] = system: Zika virus NS2B-NS3 protease; test: Primary screen GU AMC qHTS for Zika virus inhibitors (AID 1347154); conditions: Zika NS2B-NS3 unlinked protease, AMC fluorogenic substrate; series mostly up to 54.1 µM; also: nearly all actives have a fitted effect of over 70% in size
# Method in brief: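 Fluorogenic AMC-substrate cleavage by noncovalent NS2B-NS3 protease complex (25 nM, pH 8.0 Tris buffer with Tween 20) followed for 15 minutes at room temperature (~20% conversion). Percent inhibition from ex340/em450 signal change, fitted by 4-parameter Hill equation.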
# [7] = Primary qHTS for small molecule stabilizers of the endoplasmic reticulum resident proteome: Secreted ER Calcium Modulated Protein (SERCaMP) assay (AID 1508630); conditions: SH-SY5Y GLuc-SERCaMP (Gaussia luciferase released on ER calcium loss) secretion, thapsigargin, luminescence; series mostly up to 38.4 µM
# Method in brief: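 The SH-SY5Y reporter protocol was run at 3 concentrations up to 38.3 uM (primary) or 11 concentrations (follow-up): 16 h compound, 100 nM thapsigargin for 4 h, then extracellular luciferase luminescence.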
# [8] = target: Glucocorticoid receptor (Homo sapiens) (UniProt P04150); test: GR-GFP Redistribution (AID 450;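 active = compounds whose dose series gives a full or clear partial fitted curve of increased nuclear translocation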; also: potency is read from the fitted curve at half-maximal effect); conditions: U2OS GR-GFP nuclear translocation, laser cytometry, 2 h
# [9] = target: Glucocorticoid receptor (Homo sapiens) (UniProt P04150); test: GR-EFC Redistribution (AID 451; calls by dose curve; also: potency is read from the fitted curve at half-maximal effect); conditions: CHO-K1 GR-EFC translocation, beta-gal luminescence, 2 h
# Method in brief: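 Translocation of GR-ED fusion to nuclear EA restores b-gal, read by luminescence after 1 h room-temperature detection. Engineered CHO-K1 biosensor cells, 1,000/well, exposed 2 h at 37 C to titrations up to 46 uM final.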
# [10] = target: Ubiquitin carboxyl-terminal hydrolase 1 (Homo sapiens) (UniProt O94782); test: Inhibitors of USP1/UAF1: Pilot qHTS (AID 504865); conditions: purified USP1/UAF1, Ub-rhodamine cleavage fluorescence; series mostly up to 114 µM;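 also: rhodamine fluorescence freed from ubiquitin-rhodamine substrate followed over time; top concentration of the series differs between compounds; nearly all actives have a fitted effect of over 35% in size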
# Method in brief: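 Kinetic fluorescence assay: 1nM USP1/UAF1, 15 min compound preincubation, then 150nM Ub-Rho; 480/540 nm.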
# [11] = target: DNA dC->dU-editing enzyme APOBEC-3G (Homo sapiens) (UniProt Q9HC16); test: qHTS for inhibitors of Vif-A3G interactions: Validation (AID 588379); conditions: Vif-A3G protein interaction assay; series mostly up to 46.1 µM
# Method in brief: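 Yellow fluorescence (Ex 488, Em 500-530) of Vif-coexpressing HeLa A3G-eYFP cells, scanned by Acumen cytometer, reports blocked A3G degradation. Cells plated at 700/well overnight at 37 deg C before compound addition, then a further overnight compound incubation at 37 deg C.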
# [12] = NCATS anti-infectives library activity on HEK293 viability as a counter-qHTS vs the C. elegans viability qHTS (AID 1745854); conditions: HEK293 viability counter-screen; series mostly up to 41.8 µM
# Method in brief: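 Cytotoxicity counter-screen to a worm viability qHTS: CellTiter-Glo luminescence read 10 min after reagent addition. Compounds (final up to 41.7 uM, a 1:5 dilution series) incubated 24 hr at 37C with 1,500 HEK293 cells per well; digitonin control.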
# [13] = target: Glutathione peroxidase 1 (Homo sapiens) (UniProt P07203); test: Primary qHTS Assay for Inhibitors of Recombinant Selenoprotein Glutathione Peroxidase 1 (GPX1) (AID 1845191); conditions: recombinant GPX1, GR-coupled NADPH fluorescence, 15 min; series mostly up to 48.8 µM; also: nearly all actives have a fitted effect of over 65% in size
# Method in brief: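 NADPH consumption tracked by fluorescence at 340/450 nm between t=0 and t=15 min, room temperature. Final mix: 10 nM GPX1, 100 nM glutathione reductase, 1 mM GSH, 0.5 mM NADPH, 0.5 mM cumene hydroperoxide, 0.01% BSA; 30 min compound–enzyme preincubation.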
# [14] = target: Cytochrome P450 3A4 (Homo sapiens) (UniProt P08684); test: qHTS Assay for Inhibitors and Substrates of Cytochrome P450 3A4 (AID 884); conditions: recombinant CYP3A4, Luciferin-PPXE luminescence; series mostly up to 57.1 µM; also: potency is read from the fitted curve at half-maximal effect; nearly all actives have a fitted effect of over 50% in size
# Method in brief: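 Luminescent readout of luciferin produced by CYP3A4 (20 nM) dealkylation of Luciferin-PPXE, 25 uM (its KM). NADPH-driven reaction ran 60 min at RT after 10 min compound preincubation; data scaled to 57 uM ketoconazole as 100% inhibition.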
# [15] = target: Cytochrome P450 3A4 (Homo sapiens) (UniProt P08684); test: qHTS Assay for Activators of Cytochrome P450 3A4 (AID 885); conditions: recombinant CYP3A4, Luciferin-PPXE luminescence, 60 min; series mostly up to 57.1 µM; also: nearly all actives have a fitted effect of over 65% in size
# Method in brief: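 Activators are scored by enhanced luminescence from CYP3A4 conversion of luciferin-PPXE (25uM, equal to KM) to luciferin, after 60 min at RT with an NADPH-regenerating system.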
# [16] = target: Tyrosine-protein kinase Yes (Homo sapiens) (UniProt P07947); test: qHTS for small molecule inhibitors of Yes1 kinase: Primary Screen (AID 686947); conditions: Yes1 kinase biochemical qHTS inhibition; series mostly up to 76.9 µM; also: potency is read from the fitted curve at half-maximal effect; nearly all actives have a fitted effect of over 60% in size
# Method in brief: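 ADP-Glo luminescence reports ADP formed by 4 nM Yes1 phosphorylating poly(E4Y) (0.3 mg/mL) with 0.1 mM ATP for 60 min at room temperature, following 20 min compound preincubation; normalised between DMSO wells with and without enzyme.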
# [17] = qHTS for small molecule inhibitors of Yes1 kinase: Counter Assay (AID 686950); conditions: series mostly up to 76.9 µM;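 also: no kinase present so only ADP-Glo detection of a fixed ADP amount is tested; luminescence from ADP-Glo reporting ADP in a fixed ATP and ADP mixture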
# Method in brief: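 ADP-Glo luminescence read after a 60 min room-temperature incubation of compound with an ATP/ADP mix (0.08 mM/0.02 mM) and no kinase, following a 20 min compound preincubation. Signal scaled between ATP+ADP (max) and 0.1 mM ATP-only (min) wells; Tris pH 7.5, Mg2+, DTT.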
# Chain of Cytochrome P450 3A4 (Homo sapiens) (P08684 whole entry, looked up): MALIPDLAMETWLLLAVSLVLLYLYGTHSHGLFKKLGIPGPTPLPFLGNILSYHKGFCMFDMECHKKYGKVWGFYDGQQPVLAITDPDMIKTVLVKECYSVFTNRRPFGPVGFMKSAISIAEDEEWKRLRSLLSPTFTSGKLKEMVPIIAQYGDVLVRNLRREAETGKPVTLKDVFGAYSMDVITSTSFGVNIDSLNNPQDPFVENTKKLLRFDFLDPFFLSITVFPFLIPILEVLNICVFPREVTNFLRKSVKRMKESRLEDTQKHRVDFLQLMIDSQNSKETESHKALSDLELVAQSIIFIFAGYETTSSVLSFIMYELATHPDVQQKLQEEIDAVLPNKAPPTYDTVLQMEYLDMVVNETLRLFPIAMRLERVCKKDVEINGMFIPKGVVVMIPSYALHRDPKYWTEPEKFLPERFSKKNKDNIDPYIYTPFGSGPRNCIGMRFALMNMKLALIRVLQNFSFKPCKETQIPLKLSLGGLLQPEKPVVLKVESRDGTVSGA
# Chain of Glutathione peroxidase 1 (Homo sapiens) (P07203 whole entry, looked up): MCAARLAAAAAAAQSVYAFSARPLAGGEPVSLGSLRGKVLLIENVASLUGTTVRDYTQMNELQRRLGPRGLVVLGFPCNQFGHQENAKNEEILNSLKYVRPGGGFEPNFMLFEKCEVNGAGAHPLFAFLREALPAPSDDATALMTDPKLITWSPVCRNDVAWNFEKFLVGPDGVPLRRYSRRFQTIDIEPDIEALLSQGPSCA
# Chain of 3',5'-cyclic-AMP phosphodiesterase 4B (Homo sapiens) (Q07343 whole entry, looked up): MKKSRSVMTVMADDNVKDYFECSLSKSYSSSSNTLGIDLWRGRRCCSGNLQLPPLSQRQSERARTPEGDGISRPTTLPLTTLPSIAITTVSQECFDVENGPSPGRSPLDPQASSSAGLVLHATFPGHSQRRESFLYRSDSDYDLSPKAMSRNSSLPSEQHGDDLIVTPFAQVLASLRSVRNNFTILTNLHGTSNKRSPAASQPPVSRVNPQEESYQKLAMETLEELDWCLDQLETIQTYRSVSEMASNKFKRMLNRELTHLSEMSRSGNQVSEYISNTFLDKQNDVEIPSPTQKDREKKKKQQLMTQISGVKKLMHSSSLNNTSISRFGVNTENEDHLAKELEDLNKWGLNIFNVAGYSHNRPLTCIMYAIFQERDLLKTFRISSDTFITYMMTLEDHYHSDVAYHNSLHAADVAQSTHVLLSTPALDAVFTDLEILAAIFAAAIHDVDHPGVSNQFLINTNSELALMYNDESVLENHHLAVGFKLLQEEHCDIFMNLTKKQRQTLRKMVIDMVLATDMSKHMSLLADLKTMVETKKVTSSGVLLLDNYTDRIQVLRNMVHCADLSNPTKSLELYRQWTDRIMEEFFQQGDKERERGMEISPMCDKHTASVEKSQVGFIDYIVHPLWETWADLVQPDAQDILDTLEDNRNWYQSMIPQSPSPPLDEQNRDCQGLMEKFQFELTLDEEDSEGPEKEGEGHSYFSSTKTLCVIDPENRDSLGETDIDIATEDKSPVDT
# Chain of Glucocorticoid receptor (Homo sapiens) (P04150 whole entry, looked up, the tested form may be a part): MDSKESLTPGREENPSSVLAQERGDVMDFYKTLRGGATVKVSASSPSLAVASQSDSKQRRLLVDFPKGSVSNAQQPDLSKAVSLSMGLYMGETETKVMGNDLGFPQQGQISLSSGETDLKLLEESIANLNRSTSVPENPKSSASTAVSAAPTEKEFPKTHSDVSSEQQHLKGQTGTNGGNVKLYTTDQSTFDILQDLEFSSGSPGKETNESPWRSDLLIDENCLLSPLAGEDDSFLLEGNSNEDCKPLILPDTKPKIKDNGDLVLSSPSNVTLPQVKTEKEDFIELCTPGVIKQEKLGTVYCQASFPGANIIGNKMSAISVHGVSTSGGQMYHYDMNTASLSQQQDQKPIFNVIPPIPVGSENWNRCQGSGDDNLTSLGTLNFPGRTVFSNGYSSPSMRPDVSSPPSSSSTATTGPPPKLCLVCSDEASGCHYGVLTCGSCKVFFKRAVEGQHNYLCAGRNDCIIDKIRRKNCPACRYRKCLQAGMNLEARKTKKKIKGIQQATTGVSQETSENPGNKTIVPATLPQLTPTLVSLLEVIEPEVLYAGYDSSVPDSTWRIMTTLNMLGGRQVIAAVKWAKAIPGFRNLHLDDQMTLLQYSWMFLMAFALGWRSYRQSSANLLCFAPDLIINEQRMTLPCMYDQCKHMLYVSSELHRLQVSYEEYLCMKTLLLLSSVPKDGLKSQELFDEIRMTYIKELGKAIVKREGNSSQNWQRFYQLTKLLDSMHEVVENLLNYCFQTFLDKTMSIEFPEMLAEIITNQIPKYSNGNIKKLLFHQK
# Chain of Lysosomal acid glucosylceramidase (Homo sapiens) (P04062 whole entry, looked up): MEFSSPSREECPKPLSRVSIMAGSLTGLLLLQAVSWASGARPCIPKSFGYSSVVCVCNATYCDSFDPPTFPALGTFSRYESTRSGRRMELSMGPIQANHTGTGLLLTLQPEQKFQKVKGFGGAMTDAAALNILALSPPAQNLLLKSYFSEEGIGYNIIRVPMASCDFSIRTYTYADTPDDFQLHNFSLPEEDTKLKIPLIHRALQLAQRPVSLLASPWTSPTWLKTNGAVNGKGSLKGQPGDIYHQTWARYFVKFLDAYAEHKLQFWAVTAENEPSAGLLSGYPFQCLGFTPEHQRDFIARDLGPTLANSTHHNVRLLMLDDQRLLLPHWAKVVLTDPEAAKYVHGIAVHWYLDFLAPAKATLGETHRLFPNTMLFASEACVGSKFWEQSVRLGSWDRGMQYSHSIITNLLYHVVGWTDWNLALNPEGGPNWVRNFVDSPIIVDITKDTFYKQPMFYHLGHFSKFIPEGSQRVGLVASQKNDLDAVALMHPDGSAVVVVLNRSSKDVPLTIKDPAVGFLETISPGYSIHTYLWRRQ
# Chain of Tyrosine-protein kinase Yes (Homo sapiens) (P07947 whole entry, looked up): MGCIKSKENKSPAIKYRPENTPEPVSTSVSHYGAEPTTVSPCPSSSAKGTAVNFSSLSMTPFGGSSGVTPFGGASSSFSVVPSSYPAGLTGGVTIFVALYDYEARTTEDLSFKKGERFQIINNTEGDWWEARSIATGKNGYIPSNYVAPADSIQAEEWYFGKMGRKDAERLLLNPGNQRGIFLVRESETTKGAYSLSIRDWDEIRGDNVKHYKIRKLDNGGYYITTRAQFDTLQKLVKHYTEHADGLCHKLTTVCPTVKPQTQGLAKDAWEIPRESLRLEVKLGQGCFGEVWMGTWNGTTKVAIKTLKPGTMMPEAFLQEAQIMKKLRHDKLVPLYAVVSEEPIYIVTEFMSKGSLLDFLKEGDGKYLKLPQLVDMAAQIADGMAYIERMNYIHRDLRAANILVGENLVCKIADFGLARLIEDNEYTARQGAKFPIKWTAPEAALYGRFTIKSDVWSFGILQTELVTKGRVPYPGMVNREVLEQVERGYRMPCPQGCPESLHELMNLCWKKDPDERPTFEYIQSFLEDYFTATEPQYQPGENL
# Chain of DNA dC->dU-editing enzyme APOBEC-3G (Homo sapiens) (Q9HC16 whole entry, looked up): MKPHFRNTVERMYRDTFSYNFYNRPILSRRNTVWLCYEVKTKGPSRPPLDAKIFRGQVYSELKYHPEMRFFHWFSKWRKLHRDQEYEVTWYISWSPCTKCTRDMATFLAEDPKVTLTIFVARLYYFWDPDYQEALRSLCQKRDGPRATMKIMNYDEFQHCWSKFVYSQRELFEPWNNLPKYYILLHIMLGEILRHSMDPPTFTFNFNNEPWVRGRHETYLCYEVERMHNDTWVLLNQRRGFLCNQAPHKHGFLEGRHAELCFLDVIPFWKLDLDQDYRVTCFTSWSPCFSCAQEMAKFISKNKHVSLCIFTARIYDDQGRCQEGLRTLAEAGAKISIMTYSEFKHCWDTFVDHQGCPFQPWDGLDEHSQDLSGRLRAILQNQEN
# Chain of Ubiquitin carboxyl-terminal hydrolase 1 (Homo sapiens) (O94782 whole entry, looked up): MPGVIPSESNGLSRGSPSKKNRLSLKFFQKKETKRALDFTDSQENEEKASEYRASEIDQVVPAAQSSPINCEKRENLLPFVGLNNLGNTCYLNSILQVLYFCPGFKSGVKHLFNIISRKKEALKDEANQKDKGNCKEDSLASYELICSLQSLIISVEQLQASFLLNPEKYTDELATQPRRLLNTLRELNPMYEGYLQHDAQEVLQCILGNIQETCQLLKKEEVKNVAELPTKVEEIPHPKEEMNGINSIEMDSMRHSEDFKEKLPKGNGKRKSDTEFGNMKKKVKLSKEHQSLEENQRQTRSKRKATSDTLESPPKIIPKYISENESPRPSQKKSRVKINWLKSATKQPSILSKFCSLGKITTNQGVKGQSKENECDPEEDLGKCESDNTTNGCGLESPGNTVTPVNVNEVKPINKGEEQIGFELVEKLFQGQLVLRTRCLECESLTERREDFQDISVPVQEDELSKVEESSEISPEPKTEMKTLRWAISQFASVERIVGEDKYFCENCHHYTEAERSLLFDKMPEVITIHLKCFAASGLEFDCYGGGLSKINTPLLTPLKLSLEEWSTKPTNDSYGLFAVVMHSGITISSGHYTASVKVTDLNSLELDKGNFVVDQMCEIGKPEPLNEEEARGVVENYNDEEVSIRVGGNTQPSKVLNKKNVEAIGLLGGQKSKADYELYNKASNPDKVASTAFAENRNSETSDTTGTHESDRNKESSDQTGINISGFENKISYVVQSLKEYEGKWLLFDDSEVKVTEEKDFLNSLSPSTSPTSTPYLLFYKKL
structure (smiles),measurement,setting,value
NCCC[C@@H](N)C(=O)O,Potency,[1],> 11.4 µM
same,"activity change, negative = inhibition",[2],-2%
same,"activity, negative = inhibition",[3],1.44%
same,"activity change, negative = inhibition",[4],6.02% [at 11.4 µM]
same,Potency,[5],inactive
same,Potency,[6],inactive
same,Potency,[7],inactive
O=C1CCc2c(ccc3ccccc23)O1,Potency,[8],> 46 µM
same,Potency,[9],> 46 µM
same,Potency,[4],inactive
same,Potency,[5],inactive
same,Potency,[10],inactive
same,Potency,[11],inactive
same,Potency,[6],inactive
same,Potency,[7],inactive
same,outcome,[12],inactive
Cc1ccc(NC2=CC(=O)c3sc(C)nc3C2=O)cc1,Potency,[6],inactive
same,Potency,[7],inactive
same,Potency,[13],inactive
Fc1ccc(-c2nc3n(c2-c2ccncc2)CCS3)cc1,Potency,[14],15.8 µM (active)
same,Potency,[15],inactive
same,Potency,[16],0.519 µM (active)
same,outcome,[17],inactive
same,Potency,[6],inactive
same,Potency,[7],inactive
same,Potency,[13],inactive
